This passage reports sensor-assay potency score (higher = more potent) results from the OligoGym collection.
Further: reference of the scale not given here.

In one assay the target is VN1R2. In words: pooled miR-30 sensor sort-seq; sequence = guide strand. Particulars: shRNA.
The sequence TAACATAATGCAAAGGTGCTCA displayed a sensor-assay potency score (higher = more potent) of -0.437. Still for that read-out and setting: in the case of TTGGGGTAGAGATTGTTCCTAC it was -0.232; in that of TTTACTTTCATCTCTGCCCACC, -1.01. Regarding TTCTTTGTGATGTTGTTGTTGC, the sensor-assay potency score (higher = more potent) was -0.241.

The target in another assay is VNN1. The description is as above. The settings on record: shRNA.
TAGAGGATAATATTAACCCGGA registered a sensor-assay potency score (higher = more potent) of -0.217. TTAGCATTATTATTCTTGCTTG: the sensor-assay potency score (higher = more potent) is -0.677. As to TTTGCCACAACATAGATAGAGT, the sensor-assay potency score (higher = more potent) was -0.809.

As to TTTCACTCAGCAACACCTCAGG, the sensor-assay potency score (higher = more potent) was -0.729.

TTACTGTTAAGACAGGTCCGGA registered a sensor-assay potency score (higher = more potent) of -1.14.

Regarding TTCTCAGACATTTTGTAGCTTA, the sensor-assay potency score (higher = more potent) came out at 0.132. Still for that read-out and setting: the value for TATGGGTAGAGAGAGTCCCTGT was -0.516; that for TTATTATTCTTGCTTGTGCTGT was -0.405. Still for that read-out and setting: the value for TTAAATGACAGCAGAGATCTTT was 0.464; that for TATCATAATGAAATGCTCTTGA was 0.667; that for TTTCAAACCTGGTAGAAGCTGT was 0.475.

Sequence TTGACACCTGAAATTCTCCAGG registered a sensor-assay potency score (higher = more potent) of -0.925.

In a further assay the target is VNN2. The description is as above. Particulars: shRNA.
On to TATACTACTGAAATAGCCCTTC, for which the sensor-assay potency score (higher = more potent) was found to be 0.854. The sequence TTAAATGACAGCAAAGCTCCTT came in with a sensor-assay potency score (higher = more potent) of 0.199.

The sequence TAAATGACAGCAAAGCTCCTTT displayed a sensor-assay potency score (higher = more potent) of 0.246.

As for TTTCAAATCTTGTAGAAGCAGT, the sensor-assay potency score (higher = more potent) was -0.249. Regarding TTCTTTTTGTAACATTCTGTAG, the sensor-assay potency score (higher = more potent) was -1.08. Same read-out and setting: the value for TATTGTATTGAAAGTAGCCATT was -1.45. The same measure, in the same setting: the value for TAAGTTATTGCTGAATTGCTGG was 0.0796; that for TTTCGGTAAGTAGCACTTCAGG was -1.26. Consider TTGCACTTCAGCATTGTGCAGA, for which the sensor-assay potency score (higher = more potent) was -0.233.

Sequence TCTTCTTTTTGTAACATTCTGT yielded a sensor-assay potency score (higher = more potent) of -0.103. On the same count and under the same terms, the value for TTAGCAGGTAAGTTATTGCTGA was -0.154; that for TAATAATATGAATATTAGCAGG was -1.34.

The next assay concerns the target VWA2. The description is as above. The settings on record: shRNA.
As to TTTCTTTGCTTACATGGACTTC, the sensor-assay potency score (higher = more potent) is -1.06. Sequence TTTGTCATAGATGTGCAGCAGG showed a sensor-assay potency score (higher = more potent) of -0.376.

For TTTGCTTACATGGACTTCCTGG, the sensor-assay potency score (higher = more potent) amounted to 0.502. On the same count and under the same terms, in the case of AAAACCATCCTCTTGATTCTTG it was -0.0709. TCTCACAAAGCTCTGCATCTGA: the sensor-assay potency score (higher = more potent) came out at 0.327. The sequence TTGAAAATGAATCCAAGGGGAA yielded a sensor-assay potency score (higher = more potent) of -0.607.

Regarding TAGACCATCACATGCTTTGGGC, the sensor-assay potency score (higher = more potent) was -0.664. The same measure, in the same setting: in the case of TTGCTTACATGGACTTCCTGGA it was -0.0634; in that of TTTGAAAACCATCCTCTTGATT, -0.884. As for TTTGGTTGAACAGATCCTGAGG, the sensor-assay potency score (higher = more potent) was -0.36. TAGCCGTCCAGTCCTTCTGGAA displayed a sensor-assay potency score (higher = more potent) of -1.51. As to TAACAGAAACATGATGTCCACT, the sensor-assay potency score (higher = more potent) is -1.06.
